Screening results as filed in PubChem BioAssay.
Tb PFK block: T. brucei PFK enzyme inhibition; T. brucei PFK, ADP-Glo luminescence; Potency, µM (doses to about 57.5 µM), inactives show at the highest dose activity, negative = inhibition, hits mostly inhibitors; hit rate 0.17% among 330,000; AID 485367;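 also: 0% = uninhibited 1x PFK enzyme wells and -100% = no-enzyme wells; nearly all actives have a fitted effect of over 60% in size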
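Activity is normalized to no-enzyme wells (full inhibition) and 1.25 nM enzyme wells (no inhibition). Reaction: 0.5 mM F6P, 0.1 mM ATP, 45 min RT, ADP-Glo luminescence; concentration-response curves fitted and classed by quality.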
ASM inhibitor: human S-ASM enzyme inhibition | P17405 | placental ASM, HMU-PC fluorogenic substrate, 60 min | Potency, µM (series often up to 57.5 µM), without a hit: at the highest dose activity change, negative = inhibition, most hits filed as inhibitors | hit rate 0.006% among 340,000 | AID 504937
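Human placenta-derived ASM enzyme was preincubated with compound for 10 minutes at room temperature, then given fluorogenic substrate HMU-PC0 (9 uM final) for 60 minutes at 37 °C; a pH 10 stop preceded fluorescence reading at Ex 386/Em 447 nm.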
Pin1 inh: human Pin1 inhibition. Q13526. Potency, µM (series often up to 115 µM), for inactives: at the highest dose activity, negative = inhibition, hits mostly inhibitors. AID 504891. Pin1 FP peptide displacement, HiFluor488, 10 min. hit rate 0.009% among 390,000; active = well fitted inhibition curve with a large enough effect in the polarisation, with a control signal flat, not every such curve was filed as active; inconclusive = small, poorly fitted or top-dose-only effect, or effect the other way, or a change in a side signal; inactive = no such curve, though single readings can be large or run the other way; the % refers to the polarisation; also: % is scaled to controls: 0 for no effect and ±100 for the full control effect
PLK1 PBD block: inhibitors of human PLK1 polo-box domain binding; P53350; hit rate 2.8% among 360,000; Potency, µM, without a hit: max response, negative = inhibition, usual class: inhibitors; Plk1 PBD binding of FITC phosphopeptide, fluorescence polarization; also: series mostly up to about 57 µM; % is scaled to controls: 0 for no effect and ±100 for the full control effect; nearly all actives have a fitted effect of over 65% in size
Target sequence (P53350 whole entry, looked up, the tested form may be a part): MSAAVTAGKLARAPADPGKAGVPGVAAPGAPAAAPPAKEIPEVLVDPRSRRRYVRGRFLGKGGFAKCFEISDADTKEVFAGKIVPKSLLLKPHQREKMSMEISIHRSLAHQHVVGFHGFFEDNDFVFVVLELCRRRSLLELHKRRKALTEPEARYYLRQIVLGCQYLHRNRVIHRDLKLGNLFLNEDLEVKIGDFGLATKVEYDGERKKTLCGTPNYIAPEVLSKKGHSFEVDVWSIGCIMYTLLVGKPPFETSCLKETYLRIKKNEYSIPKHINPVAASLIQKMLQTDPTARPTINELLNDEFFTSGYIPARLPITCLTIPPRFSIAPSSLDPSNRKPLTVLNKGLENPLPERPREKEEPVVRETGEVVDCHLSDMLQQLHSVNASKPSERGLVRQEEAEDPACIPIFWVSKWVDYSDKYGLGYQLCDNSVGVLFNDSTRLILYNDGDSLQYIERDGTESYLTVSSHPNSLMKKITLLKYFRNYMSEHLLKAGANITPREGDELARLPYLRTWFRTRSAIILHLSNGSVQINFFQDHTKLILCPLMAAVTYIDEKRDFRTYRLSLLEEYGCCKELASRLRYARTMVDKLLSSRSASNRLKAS
TDP1 inh: TDP1 (human) enzyme inhibition; Potency, µM (top dose mostly 130 µM), without a hit: at the highest dose activity change, negative = inhibition, actives largely listed as inhibitors; recombinant TDP1, AlphaScreen DNA substrate cleavage; Q9NUW8; AID 485290; hit rate 0.28% among 350,000; also: % is scaled to controls: 0 for no effect and ±100 for the full control effect; nearly all actives have a fitted effect of over 40% in size
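Here, a 5' biotin and 3' phosphotyrosine-FITC DNA oligonucleotide reports Tdp1 activity: intact substrate bridges AlphaScreen beads, while cleavage leaves a 3' phosphate and drops signal. All incubations at room temperature.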
VDR inh: blocks the human vitamin D receptor. P11473. Potency, µM, inactives show max response, negative = inhibition, usual class: inhibitors. VDR-SRC2-3 peptide fluorescence polarization, 2 h. hit rate 0.93% among 400,000; also: % is scaled to controls: 0 for no effect and ±100 for the full control effect
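The screen uses fluorescence polarization to detect compounds that interfere with recruitment of the SRC2-3 coactivator peptide to VDR; plates are read after 2 h at room temperature.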
* = called active by the depositor; i = inactive; u = inconclusive; x = not tested or not shown; ! = a repeat was not active; [ ] = dose if it differs, or a comment. Sampled rows, rich in hits. Any-hit rate of the full collection: about 3.1%. Unless noted, calls follow the shape of the dose curve; as a rule, active = well fitted curve in the direction sought with a large enough effect; inconclusive = small, poorly fitted or top-dose-only effect, or another doubt; inactive = no such curve, though single readings can be large; an effect the other way counts as inactive or inconclusive. Potency is read from the fitted curve at half-maximal effect.

SMILES	Tb PFK block	ASM inhibitor	Pin1 inh	PLK1 PBD block	TDP1 inh	VDR inh
Cc1cc(NC(=O)CCl)on1	2%	-2%	-7%	-7%	2%	0%
O=C1NC(=O)N(Cc2ccco2)C(=O)/C1=C/c1ccc(-c2cccc([N+](=O)[O-])c2)o1	-27%	-4%	u	0.42µM*	x	14µM*
COc1ccc(/C=N/NC(=O)c2cccc([N+](=O)[O-])c2)cc1OC	1%	-3%	u	-10%	3%	-15%
COc1cc(/C=C2/C(=O)NC(=O)N(c3ccccc3)C2=O)ccc1O	16%	0%	u	8.4µM*	1%	-13%
Oc1cc(Cl)ccc1Cl	x	x	x	x	16%	x
CCc1ccc(NC(=O)c2ccc(F)c(S(=O)(=O)N3CCC4(CC3)OCCO4)c2)cc1	x	x	u	x	5%	6%
CCCCC(CC)COC(=O)c1ccccc1C(=O)OCC(CC)CCCC (centres undefined)	-7%	-5%	-4%	-9%	12%	-13%
c1ccc([Se]c2c(-c3ccccc3)[se]c3ccccc23)cc1	x	x	x	x	-7%	63µM*
COC(=O)[C@@]1(Cc2ccccc2)[C@H]2c3cc(C(=O)N(C)C)n(C)c3C[C@H]2CN1C(=O)c1ccccc1	x	x	x	x	12%	x
CC(=O)Nc1ccc(OC(=O)N2CCCCC2)cc1	5%	25%	3%	-6%	2%	7%
CCOc1ccc2nc(N=Nc3c(O)[nH]c(=O)[nH]c3=O)sc2c1	-5%	-3%	u	-25%	40µM*	-21%
CC(C)Oc1ccc(CNC(=O)Oc2ccccc2)cc1	1%	3%	-7%	u	x	-13%
C=C1Nc2ccccc2C(=O)N1c1ccccc1C	x	x	x	x	x	2%
CC(=O)OCC(=O)[C@@H]1CC[C@H]2[C@H]3CC[C@H]4C[C@@H](O)CC[C@]4(C)[C@@H]3C(=O)C[C@@]12C	x	x	x	x	11%[21 µM]	-1%
CC1(C)C(O)CC(O)[C@]2(C)C1CC(=O)[C@]1(C)C2CC[C@@]2(C)C(c3ccoc3)OC(=O)C3OC321 (some centres undefined)	x	x	x	x	11%	1%
Cc1ccc(N2C(=O)NC(=O)/C(=C\c3ccc(N4CCOCC4)cc3)C2=O)cc1	2%	4%	11%	6µM*	-1%	u
COc1cc(/C=C/c2nc3ccccc3c(=O)n2-c2ccc(Br)c(C)c2)ccc1O	x	x	25%	x	8%	-1%
Cc1cccc2c3c(ccc12)C1=C(C(=O)C3=O)[C@@H](C)CO1	x	x	x	x	18%	20µM*
CC(C)NC1C2CCC(CC2)C1(O)c1ccc(Cl)c(Cl)c1 (centres undefined)	x	x	x	3%	x	x
Brc1c(Br)c(Br)c2n[nH]nc2c1Br	x	x	x	x	8%[56.1 µM]	45µM*
O=C1NO[C@H]2[C@@H]1CN[C@@H]2C(=O)O	x	x	x	x	7%	x
COc1ccc(C#Cc2ccc3c(c2)O[C@H](CN(C)C(C)=O)[C@H](C)CN([C@@H](C)CO)S3(=O)=O)cc1	x	x	x	24µM*	x	x
Cc1cccc(OCCn2cccc2/C=C2/C(=O)NC(=O)N(Cc3ccco3)C2=O)c1	-5%	-19%	8%	1.9µM*	-10%	8%
CC(=O)CC(c1ccccc1)c1c(O)c2ccc(O)cc2oc1=O (centres undefined)	x	x	x	x	5%	6%
O=c1[nH]c2sccc2c2ccccc12	x	x	x	x	8%	1%
SMILES	Tb PFK block	ASM inhibitor	Pin1 inh	PLK1 PBD block	TDP1 inh	VDR inh
[O]=[Cr](=[O])([OH])[O][Cr](=[O])(=[O])[OH]	x	x	x	x	6.3µM*!	-8%
Clc1cccc(C2NCc3ccccc3-n3cccc32)c1 (centres undefined)	-10%	1%	3%	30µM*	x	-9%
Cc1cc(Cc2c(O)[nH]c(=S)[nH]c2=O)ccc1OC(C)C	3%	-13%	-9%	27µM*	4%	79µM*
CCOc1cc(/C=C2/C(=O)NC(=O)N(c3ccc(CC)cc3)C2=O)ccc1OC(=O)c1cccs1	0%	-3%	17%	6µM*	2%	u
O=C(CSc1nc(-c2ccc(Cl)cc2)[nH]c(=O)n1)Nc1cccc(Cl)c1	-2%	0%	x	24µM*	x	-17%
COc1ccc(N2C(=O)NC(=O)/C(=C/c3ccc(N4CCOCC4)cc3)C2=O)cc1	4%	x	x	x	3%	x
CCC1(C)CC(C(N)=S)CCO1 (centres undefined)	u	2%	0%	2.1µM*	-7%	20µM*
CN1CCN(Cc2cc(C(C)(C)C)c(O)c(C(C)(C)C)c2)CC1	-5%	0%	-8%	24µM*	-4%	-29%
O=C1NC(=O)N(c2ccc3c(c2)OCO3)C(=O)/C1=C\c1ccsc1	3%	2%	20%	4.7µM*	-3%	u
O=C1NC(=O)N(c2ccc3c(c2)OCO3)C(=O)/C1=C/c1ccc(N2CCCCC2)o1	-1%	-12%	u	102%	1%	-7%
CCOc1ccc2nc(N=Nc3c(O)[nH]c(=S)[nH]c3=O)sc2c1	-4%	-19%	-13%	-28%	-4%	-5%
CCCC(C)c1nnc(NC(=O)CCS(=O)(=O)c2ccccc2)s1 (centres undefined)	u	-2%	0%	4.7µM*	-12%[0.0935 µM]	25µM*
O=C(c1cccs1)N1CCC(C(=O)O)(c2ccccc2)CC1	x	x	x	3%	x	x
CCN(CC)c1ccc(N=Cc2c(O)[nH]c(=O)[nH]c2=O)cc1	-1%	-8%	u	-9%	0%	79µM*
Oc1ccc(/C=N/NP(=S)(c2ccccc2)c2ccccc2)c(O)c1O	1%	-9%	1%	11µM*	7%	-15%
Cc1ccc(-n2nc(C)c3c2NC(=O)CSC3c2ccc(O)cc2)cc1Cl (centres undefined)	x	x	2%	x	3%	18%
COc1ccccc1N1C(=O)NC(=O)/C(=C/c2ccc3c4c(cccc24)CC3)C1=O	-4%	37%	u	7.5µM*	0%	50µM*
CCc1nnc(NS(=O)(=O)c2ccc(N=Cc3c(O)n(-c4ccc(Cl)cc4)c(=O)[nH]c3=O)cc2)s1	0%	-1%	-5%	27µM*	3%	-9%
Nc1ccc(Cl)c(Cl)c1	x	-1%	1%	-13%	6%	0%
N[C@H](CP(=O)(O)O)C(=O)O	x	x	x	x	-5%	x
CN(C)c1ccc(/C=C2/C(=O)NC(=O)N(Cc3ccco3)C2=O)cc1	1%	1%	13%	1.9µM*	28µM*	u
Nc1c(C(=O)NCc2ccco2)c2nc3ccccc3nc2n1Cc1ccc(F)cc1	0%	i	24%	27µM*	6%	-9%
